In the library only some 2.6% were active in any assay of this set; here they are far more common.
TRPV1 PAM = potentiators of human vanilloid receptor 1 (TRPV1); Q8NER1; 0.02% of 320,000 active; potentiation, % at 8.33 µM; TRPV1-expressing cells, Fluo-8 calcium influx, capsaicin EC20 potentiation; in the data active = potentiation above about 80%; inconclusive = between about 30% and that limit
Target sequence (Q8NER1 whole entry, looked up): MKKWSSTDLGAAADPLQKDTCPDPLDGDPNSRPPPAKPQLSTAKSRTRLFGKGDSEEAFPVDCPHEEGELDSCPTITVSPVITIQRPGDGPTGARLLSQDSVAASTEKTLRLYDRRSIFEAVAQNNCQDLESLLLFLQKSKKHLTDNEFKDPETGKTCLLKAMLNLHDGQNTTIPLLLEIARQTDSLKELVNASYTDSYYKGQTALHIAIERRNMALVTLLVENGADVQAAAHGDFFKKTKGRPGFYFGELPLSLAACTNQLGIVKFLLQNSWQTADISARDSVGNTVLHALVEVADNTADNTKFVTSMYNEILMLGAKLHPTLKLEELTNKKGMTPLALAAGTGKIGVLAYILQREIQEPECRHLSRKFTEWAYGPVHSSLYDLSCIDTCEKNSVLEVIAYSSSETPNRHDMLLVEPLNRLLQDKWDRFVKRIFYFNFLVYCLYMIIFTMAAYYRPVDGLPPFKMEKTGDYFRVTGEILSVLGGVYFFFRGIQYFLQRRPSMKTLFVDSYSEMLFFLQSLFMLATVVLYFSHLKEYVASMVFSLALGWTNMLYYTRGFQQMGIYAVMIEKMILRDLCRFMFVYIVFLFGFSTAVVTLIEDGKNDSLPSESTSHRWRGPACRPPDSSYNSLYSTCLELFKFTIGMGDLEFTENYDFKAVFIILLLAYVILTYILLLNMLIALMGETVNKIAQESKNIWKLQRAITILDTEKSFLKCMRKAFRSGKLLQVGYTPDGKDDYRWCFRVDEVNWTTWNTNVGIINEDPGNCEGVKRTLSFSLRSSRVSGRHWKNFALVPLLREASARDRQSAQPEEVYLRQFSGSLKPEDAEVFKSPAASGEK
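Cells expressing TRPV1 were dye-loaded with Fluo-8 and read kinetically: 10 s baseline, 3 min after compound (agonist portion), then 2 min after EC20 capsaicin (allosteric enhancer portion). Calcium-bound dye fluorescence at 480/520 nm.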
KCNH2 3.1 inh = inhibitors of human KCNH2 3.1 potassium channel isoform; U2OS KCNH2 3.1, thallium flux FluxOr; active compounds read low; activity change, % (tested at about 1.8 µM); 0.95% of 340,000 active; AID 720553;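 active = maximum activity change below -70%; inconclusive = maximum activity change from -70% to -50%; inactive = maximum activity change above -50%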;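 also: thallium influx rate constant from kinetic fluorescence after stimulation buffer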
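Measured as rate of thallium-driven FluxOr signal in transduced U2OS cells carrying the 3.1 channel, read kinetically for 2 min upon stimulation; values are rate constants scaled to DMSO control wells.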
hERG WT inh = blocks the wildtype human KCNH2 potassium channel. Q12809. AID 720551. activity change, % at 1.84 µM. U2OS, BacMam KCNH2, thallium flux FluxOr; active compounds read low. 0.37% of 340,000 active;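 active = maximum activity change below -70%; inconclusive = maximum activity change between -70% and -50%; inactive = maximum activity change above -50%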
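U2OS cells were transduced with wild-type KCNH2 virus (2.03 x 10^8 / mL) for 4 h at room temperature, then cultured overnight at 37 C. Thallium flux was read with FluxOr dye. Rate constants were normalized to DMSO controls.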
TRPV1 agonist = activates the human vanilloid receptor TRPV1; activation, % at 8.33 µM; AID 540275; 0.19% of 320,000 active; TRPV1-expressing cells, Fluo-8 calcium influx, agonist mode; Q8NER1; in the data active = activation above about 80%; inconclusive = between about 30% and that limit
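TRPV1-expressing cells were cultured overnight at 35.5C and loaded with Fluo-8 calcium dye for 40 to 90 min at room temperature. After a 10 s baseline, compound was added and calcium influx was read kinetically for 3 min (ex 480/em 520 nm).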
ClpP mod = qHTS Assay for Activators of ClpP. purified B. subtilis ClpP, FRET peptide cleavage, 20 min. 1.9% of 340,000 active. Potency, µM (series often up to 57.5 µM). AID 651965, 2013; active = well fitted falling curve with a large enough effect; inconclusive = small, poorly fitted or top-dose-only effect; inactive = no such curve, though single readings can be large or run the other way; also: the source files actives as falling curves though it sought activators and does not explain the sign; nearly all actives have a fitted effect of over 65% in size
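Buffer: 100 mM Tris/HCl pH8, 100 mM KCl, 0.05% low protease BSA, 2.5% glycerol, 0.01% Tween-20. ClpP 10 microg/mL final; 20 min RT; delta FRET normalized to ADEP and DMSO controls.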
p53 reactivator = mutant p53 re-activation in reporter cells. H1299 p53-A138V BP100-luciferase reporter, luminescence, 24 h. Potency, µM (titrated, usually from 92.2 µM), most hits filed as activators. 0.063% of 320,000 active. AID 504706; also: nearly all actives have a fitted effect of over 45% in size
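p53-null H1299 cells stably carrying temperature-sensitive p53-A138V and a BP100-luciferase reporter were pinned with compounds (4-point, 1:5 series) and held 24 hrs at 37 deg C. Luminescence was read 10 min after detection reagent.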
ClpP validation = Bacillus subtilis ClpP inhibition, validated hit | shares compounds with ClpP mod | purified B. subtilis ClpP, FRET-FV substrate cleavage, 20 min | Potency, µM (titrated, usually from 57.5 µM), actives largely listed as inhibitors | 40% of 470 active | AID 743245; also: nearly all actives have a fitted effect of over 70% in size
Numbers stand for hits; . = inactive; ? = inconclusive; / = no result given. Unless noted, calls follow the shape of the dose curve; as a rule, active = well fitted curve in the direction sought with a large enough effect; inconclusive = small, poorly fitted or top-dose-only effect, or another doubt; inactive = no such curve, though single readings can be large; an effect the other way counts as inactive or inconclusive.

SMILES | TRPV1 PAM | KCNH2 3.1 inh | hERG WT inh | TRPV1 agonist | ClpP mod | p53 reactivator | ClpP validation
Nc1ccc(/C=C/c2cc(Cl)nc3ccccc23)cc1 | / | / | / | / | . | / | /
CCN(c1ccccc1)S(=O)(=O)c1ccc(OC)c(NC(=O)c2cc(F)c(F)c(F)c2F)c1 | / | . | . | / | . | . | ?
COC(=O)C1=CN(C)C=C(C(=O)OC)C1c1ccccc1Cl | ? | . | . | . | . | . | /
O=C(NCCN1CCCC1)c1cccc(Cl)c1 | . | . | . | . | / | . | /
Cc1cc(NC(=O)CCSc2nc(-c3ccco3)cc(C(F)(F)F)n2)no1 | . | . | . | . | . | . | /
COc1ccc2[nH]c(=O)c(CN(Cc3nnnn3Cc3ccc(F)cc3)CC3CCCO3)cc2c1 (configuration not stated) | . | . | . | . | ? | . | /
CC(C)(C)NC(=O)C(c1ccc(C(F)(F)F)cc1)n1c(=O)c(-c2cc3ccccc3[nH]2)nc2ccccc21 (configuration not stated) | / | / | / | / | . | / | /
O=C(Nc1ccccc1)c1cc2c(-c3ccccc3)nn(-c3ccccc3)c2s1 | / | / | / | / | 7.1µM | / | 19µM
COc1ccc(Br)cc1CNC(=O)c1cnc2sc(N3CCCCCC3)nn2c1=O | / | / | / | / | 8.9µM | / | .
CCC(C)NC(=O)c1cc2cc3ccc(OC)cc3nc2s1 (configuration not stated) | . | . | . | . | 10µM | . | 14µM
C[C@@H]1[C@H](c2ccccc2)OCCS(=O)(=O)N1Cc1ccccc1Br | / | / | / | / | . | / | /
O=C(c1ccccn1)N(Cc1ccco1)C1(C(=O)NC2CCCC2)CCCCC1 | . | . | . | . | 2.5µM | . | .
O=C(O)CCc1c2ccc(=O)c(O)c-2oc2c(O)c(O)ccc12 | / | / | / | / | . | / | /
CCOc1ccc(NC(=O)NCCn2nnc3cc(S(=O)(=O)N(C)C)ccc32)cc1 | / | / | / | / | . | / | /
COc1ccc2c(c1)c1ncn(CCN3CCNCC3)c(=O)c1n2C | . | . | . | . | 2.2µM | . | 19µM
COc1ccc2[nH]c(=O)c(CN(CC3CCCO3)C(=O)Nc3ccccc3OC)cc2c1 (configuration not stated) | . | . | . | . | 28µM | . | /
O=C(C[n+]1ccc(/C=C/c2c[nH]c3ccccc23)c2ccccc21)c1ccccc1 | / | / | / | / | . | / | /
CC1(C)Cc2c(cnn2-c2ccccc2)C(=O)/C1=N\NC(=O)c1ccccc1N | . | . | . | . | . | . | /
O=C(COC(=O)c1cc(S(=O)(=O)N2CCCC2)ccc1O)Nc1ccc(S(=O)(=O)N2CCOCC2)cc1 | . | . | . | . | . | . | /
C(=N\n1cnnc1)/c1cccs1 | . | -85.8 | . | . | . | . | /
S=C(NN=C(c1ccccc1)c1ccccn1)N(Cc1ccccn1)Cc1ccccn1 | / | . | . | / | . | / | /
CCOC(=O)C1CCCN(c2ncnc3c2oc2ccccc23)C1 (configuration not stated) | . | . | . | . | . | ? | .
COc1cccc(CN2CCC2(C)C(=O)Nc2ccc(C)c(O)c2)c1F (configuration not stated) | / | / | / | / | . | / | /
COC(=O)[C@@]12CCCCN1[C@H](c1ccc(-c3ccc(OC)cc3)c(OC)c1)[C@@H]1C(=O)N(C)C(=O)[C@@H]12 | . | . | . | . | . | . | /
CC1CCCN(C(=O)CCc2nnc(-c3ccc4c(c3)OCO4)o2)C1 (configuration not stated) | . | . | . | . | ? | . | /
SMILES | TRPV1 PAM | KCNH2 3.1 inh | hERG WT inh | TRPV1 agonist | ClpP mod | p53 reactivator | ClpP validation
COCCNC(=S)N/N=C(\C)c1ccccc1O | . | . | . | . | ? | ? | /
O=C1c2cccnc2C(=O)N1c1nc(-c2ccccc2)cs1 | / | / | / | / | . | / | /
Cc1ccc2[nH]c3c(=O)n(CCN4CCNCC4)cnc3c2c1 | . | . | . | . | 8.9µM | . | 22µM
COc1ccc(NC(=O)Cn2c(=O)c3cccn3c3ccccc32)cc1 | / | / | / | / | . | / | .
COC(=O)[C@]12CCCCC=C1N(CCc1ccc(OC)c(OC)c1)C(=O)[C@H](CC(=O)N1CCN(C(=O)C3CC3)CC1)C2 | / | / | / | / | . | / | /
NCCNc1ccc(C(=O)N2c3ccccc3Sc3ccccc32)cc1[N+](=O)[O-] | . | -175 | . | . | . | / | /
Cc1ccc(C)c(NC(=O)c2cnc3sc(N4CCOCC4)nn3c2=O)c1 | / | / | / | / | . | / | /
C=C1C=C(C)n2ncc(C(=O)Nc3cccc(C(=O)Nc4cccc(C(F)(F)F)c4)c3)c2N1 | / | / | / | / | . | / | /
Cc1ccc(Nc2c(-c3ccc(Br)o3)nc3ccccn23)cc1 | / | / | / | / | 8.9µM | / | ?
CCC(=O)Nc1nnc(-c2ccncc2)s1 | . | . | . | . | 16µM | . | /
CCOc1ccc(OCC)c(NS(=O)(=O)c2cc(-c3cc(C)no3)ccc2C)c1 | / | / | / | / | . | / | /
Cc1ccc(Oc2coc3cc(OCC(=O)NC4CCCCC4)ccc3c2=O)cc1 | / | / | / | / | . | / | /
CSc1cccc(Nc2cc(C(=O)NCCCN(Cc3ccccc3)C(C)C)c3ccccc3n2)c1 | / | / | / | / | 35µM | / | /
CC(=O)c1sc(Nc2nc3cc4c(cc3s2)OCO4)nc1C | . | . | . | . | / | . | /
COc1ccc(N(Cc2cc3cc(OC)ccc3[nH]c2=O)C(=O)C2CCCO2)cc1 (configuration not stated) | . | . | . | . | 18µM | . | /
CCc1ccc(NC(=O)N2CC(C)Oc3ccc(C)cc32)cc1 (configuration not stated) | / | / | / | / | . | / | /
Cc1ccc(S(=O)(=O)N2CC3(O)CN(C(=O)OC(C)C)N(C(=O)OC(C)C)CC3(OC(=O)Nc3cccs3)C2)cc1 (configuration not stated) | / | . | . | / | . | / | /
CCNc1nnc(-c2ccncc2)s1 | . | . | . | . | . | . | /
CNC(=O)c1cn(-c2ccc(Cl)cc2)c(=O)c2ccccc12 | . | . | . | . | / | . | /
CSc1ccc(CN2CCN(Cc3ccc([N+](=O)[O-])cc3)CC2)cc1 | . | -110 | -112 | . | . | . | /
COc1ccc2cc3cc(C(=O)Nc4ccccc4C)oc3nc2c1 | / | / | / | / | . | / | 15µM
Cc1ccc(S(=O)(=O)N2C[C@H]3C(=O)C[C@@H](c4ccc(Cl)cc4)N(S(=O)(=O)c4ccc(C)cc4)[C@H]3C[C@H]2c2cccc3ccccc23)cc1 | / | / | / | / | . | / | /
COc1ccc(C(CCNCc2ccc(N(C)C)cc2)c2ccccc2)cc1 (configuration not stated) | . | -85 | . | . | / | . | /
Cc1ccc2[nH]c(=O)c(CN(Cc3ccc4c(c3)OCO4)Cc3nnnn3C3CCCC3)cc2c1 | . | -128 | . | . | . | / | .
CC(C)CN1C(=O)CSCC1(C)C(=O)NC(C)C (configuration not stated) | / | / | / | / | . | / | /
Cc1ccccc1S(=O)(=O)N1C(c2ccc(Cl)cc2)CC=C(C(=O)O)C1c1cccc(Cl)c1 (configuration not stated) | / | / | / | / | . | / | /

Screening results (PubChem BioAssay)
